# Measured values as given in the supplement of paper PMC10849652.
# The full data set covers some 7,900 targets. This sample favours those with a hit. About 0.6% of all pairs of compound and target were hits. Values without a mark were called inactive.
# Tests used:
# Assay in all cases: log2 fold change, soluble protein after heating vs DMSO (PISA); higher = thermal stabilisation; K562 cells, 10 uM, 30 min; active = over 0.2 and 3.5 SD of the protein, either way, in both replicates (recomputed)
# bafetinib = compound: Cc1ccc(NC(=O)c2ccc(CN3CC[C@H](N(C)C)C3)c(C(F)(F)F)c2)cc1Nc1nccc(-c2cncnc2)n1 [bafetinib]
# In short: (§1)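 Values are thermal stability changes relative to control samples and are taken from duplicates. They are stated as log2 fold changes. Before quantification by TMTpro 16plex LC-MS/MS with equalised channel sums, K562 cells at 2×10^6 cells/mL were treated with 10 μM compound for 30 min, heated in aliquots for 3 min across 48°C-58°C, pooled, extracted in PBS with 0.5% NP-40 at 4°C, and centrifuged at 21,000xg for 90 min to give the soluble supernatant.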
# [1] = compound: Cc1cccc(CC(=O)N2CCc3c2ccc(-c2cn(C)c4ncnc(N)c24)c3F)n1
# In short: as §1
# dasatinib = compound: Cc1nc(Nc2ncc(C(=O)Nc3c(C)cccc3Cl)s2)cc(N2CCN(CCO)CC2)n1 [dasatinib]
# In short: as §1
# [2] = compound: Cn1cc(-c2ccc3c(c2)CCN3C(=O)Cc2cccc(C(F)(F)F)c2)c2c(N)ncnc21
# In short: as §1
# [3] = compound: Cn1cc(-c2ccc3nnc(C(F)(F)c4ccc5ncccc5c4)n3n2)cn1
# In short: as §1
# tipifarnib = compound: Cn1cncc1[C@@](N)(c1ccc(Cl)cc1)c1ccc2c(c1)c(-c1cccc(Cl)c1)cc(=O)n2C [tipifarnib]
# In short: as §1
# mubritinib = compound: FC(F)(F)c1ccc(/C=C/c2nc(COc3ccc(CCCCn4ccnn4)cc3)co2)cc1 [mubritinib]
# In short: as §1
# [4] = compound: NC(=O)Nc1cc(-c2cccc(F)c2)sc1C(=O)N[C@H]1CCCNC1
# In short: as §1
# [5] = compound: NC(=O)c1cnc(N[C@@H]2CCCC[C@@H]2N)nc1Nc1cccc(-n2nccn2)c1
# In short: as §1
# [6] = compound: NC1(c2ccc(-c3nc4ccn5c(=O)[nH]nc5c4cc3-c3ccccc3)cc2)CCC1
# In short: as §1
# [7] = compound: NCC(=O)Nc1ccc(-n2nc(C(F)(F)F)cc2-c2ccc3c(ccc4ccccc43)c2)cc1
# In short: as §1
# entinostat = compound: Nc1ccccc1NC(=O)c1ccc(CNC(=O)OCc2cccnc2)cc1 [entinostat]
# In short: as §1
# vorinostat = compound: O=C(CCCCCCC(=O)Nc1ccccc1)NO [vorinostat]
# In short: as §1
# citarinostat = compound: O=C(CCCCCCNC(=O)c1cnc(N(c2ccccc2)c2ccccc2Cl)nc1)NO [citarinostat]
# In short: as §1
# silmitasertib = compound: O=C(O)c1ccc2c(c1)nc(Nc1cccc(Cl)c1)c1ccncc12 [silmitasertib]
# In short: as §1
# [8] = compound: O=C1NC(=O)C(c2cnc3ccccn23)=C1c1cn2c3c(cc(F)cc13)CN(C(=O)N1CCCCC1)CC2
# In short: as §1
# [9] = compound: c1cc(OCCN2CCCCC2)cc(-c2n[nH]c3ccc(-c4nnc[nH]4)cc23)c1
# In short: as §1
# nilotinib = compound: Cc1cn(-c2cc(NC(=O)c3ccc(C)c(Nc4nccc(-c5cccnc5)n4)c3)cc(C(F)(F)F)c2)cn1 [nilotinib]
# In short: as §1
# [10] = compound: Cc1nc(Nc2n[nH]c3c2CN(C(=O)N[C@H](CN(C)C)c2ccccc2)C3(C)C)c2sccc2n1
# In short: as §1
# [11] = compound: Cc1ncc(-c2ccnc(Nc3ccc(S(C)(=O)=O)cc3)n2)n1C(C)C
# In short: as §1
# UniProt Q9NRX5, sequence (Q9NRX5 whole entry, looked up): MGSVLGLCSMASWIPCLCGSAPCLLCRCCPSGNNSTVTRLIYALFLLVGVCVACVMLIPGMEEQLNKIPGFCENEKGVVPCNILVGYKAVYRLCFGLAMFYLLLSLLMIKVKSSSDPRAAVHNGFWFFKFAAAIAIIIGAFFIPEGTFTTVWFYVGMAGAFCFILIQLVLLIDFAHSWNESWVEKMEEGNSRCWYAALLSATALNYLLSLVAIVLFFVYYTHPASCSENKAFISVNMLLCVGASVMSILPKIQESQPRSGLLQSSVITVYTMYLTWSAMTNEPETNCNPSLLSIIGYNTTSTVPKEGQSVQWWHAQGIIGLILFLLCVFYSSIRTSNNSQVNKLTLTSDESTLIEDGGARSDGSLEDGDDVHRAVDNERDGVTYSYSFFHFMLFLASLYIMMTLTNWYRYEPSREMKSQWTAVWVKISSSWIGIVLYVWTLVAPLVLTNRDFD
# UniProt O14796, sequence (O14796 whole entry, looked up): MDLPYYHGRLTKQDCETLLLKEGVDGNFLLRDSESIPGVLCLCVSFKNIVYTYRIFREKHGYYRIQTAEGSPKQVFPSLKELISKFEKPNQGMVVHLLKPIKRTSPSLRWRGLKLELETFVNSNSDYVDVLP
# UniProt Q9H4P4, sequence (Q9H4P4 whole entry, looked up): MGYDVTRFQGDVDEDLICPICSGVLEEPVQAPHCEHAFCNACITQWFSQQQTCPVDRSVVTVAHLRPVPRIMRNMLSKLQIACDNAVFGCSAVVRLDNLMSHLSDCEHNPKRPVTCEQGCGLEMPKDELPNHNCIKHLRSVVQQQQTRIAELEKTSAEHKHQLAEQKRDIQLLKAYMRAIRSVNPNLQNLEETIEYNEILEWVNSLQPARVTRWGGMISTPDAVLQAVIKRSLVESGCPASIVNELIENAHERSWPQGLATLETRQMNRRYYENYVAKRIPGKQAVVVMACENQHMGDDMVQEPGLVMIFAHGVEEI
# UniProt Q7L099, sequence (Q7L099 whole entry, looked up): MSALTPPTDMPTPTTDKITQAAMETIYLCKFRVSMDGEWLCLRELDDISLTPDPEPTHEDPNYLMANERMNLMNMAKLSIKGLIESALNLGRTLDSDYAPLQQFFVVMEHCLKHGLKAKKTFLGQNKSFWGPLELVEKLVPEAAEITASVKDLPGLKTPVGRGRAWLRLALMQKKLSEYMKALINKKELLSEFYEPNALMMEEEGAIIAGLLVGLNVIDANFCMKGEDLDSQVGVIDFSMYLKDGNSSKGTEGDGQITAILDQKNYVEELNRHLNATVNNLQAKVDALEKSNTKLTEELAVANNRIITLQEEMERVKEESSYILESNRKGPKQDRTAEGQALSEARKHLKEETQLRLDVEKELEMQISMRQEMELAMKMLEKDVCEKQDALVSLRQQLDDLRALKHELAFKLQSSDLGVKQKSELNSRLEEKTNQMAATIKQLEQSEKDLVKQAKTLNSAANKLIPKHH
# UniProt Q5T8P6, sequence (Q5T8P6 whole entry, looked up): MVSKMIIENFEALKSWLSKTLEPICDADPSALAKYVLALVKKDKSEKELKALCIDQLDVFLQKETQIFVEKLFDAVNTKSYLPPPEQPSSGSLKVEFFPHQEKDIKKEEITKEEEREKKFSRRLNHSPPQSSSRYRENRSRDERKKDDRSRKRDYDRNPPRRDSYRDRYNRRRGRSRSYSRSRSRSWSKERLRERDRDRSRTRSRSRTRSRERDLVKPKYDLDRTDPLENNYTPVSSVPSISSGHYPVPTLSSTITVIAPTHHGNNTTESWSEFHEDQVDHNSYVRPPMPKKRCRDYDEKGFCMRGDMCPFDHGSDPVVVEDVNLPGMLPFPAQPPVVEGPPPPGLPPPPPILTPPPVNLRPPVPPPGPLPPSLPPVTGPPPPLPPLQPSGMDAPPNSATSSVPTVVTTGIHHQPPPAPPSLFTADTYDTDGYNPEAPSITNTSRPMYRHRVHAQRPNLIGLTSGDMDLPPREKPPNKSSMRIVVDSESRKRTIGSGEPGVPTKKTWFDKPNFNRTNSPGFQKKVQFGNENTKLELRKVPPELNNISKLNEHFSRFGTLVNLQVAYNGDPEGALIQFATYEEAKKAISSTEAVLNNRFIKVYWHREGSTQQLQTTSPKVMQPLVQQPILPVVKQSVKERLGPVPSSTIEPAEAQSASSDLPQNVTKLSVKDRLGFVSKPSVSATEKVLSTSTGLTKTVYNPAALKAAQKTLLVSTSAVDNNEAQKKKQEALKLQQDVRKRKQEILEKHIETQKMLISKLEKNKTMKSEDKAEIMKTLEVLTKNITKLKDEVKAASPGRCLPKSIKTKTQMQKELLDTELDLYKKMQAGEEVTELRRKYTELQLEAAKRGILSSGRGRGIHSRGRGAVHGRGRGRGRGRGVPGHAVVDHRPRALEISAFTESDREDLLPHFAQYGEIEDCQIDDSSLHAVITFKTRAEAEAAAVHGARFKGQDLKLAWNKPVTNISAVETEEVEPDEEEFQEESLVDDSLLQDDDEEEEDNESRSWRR
# UniProt P04049, sequence (P04049 whole entry, looked up): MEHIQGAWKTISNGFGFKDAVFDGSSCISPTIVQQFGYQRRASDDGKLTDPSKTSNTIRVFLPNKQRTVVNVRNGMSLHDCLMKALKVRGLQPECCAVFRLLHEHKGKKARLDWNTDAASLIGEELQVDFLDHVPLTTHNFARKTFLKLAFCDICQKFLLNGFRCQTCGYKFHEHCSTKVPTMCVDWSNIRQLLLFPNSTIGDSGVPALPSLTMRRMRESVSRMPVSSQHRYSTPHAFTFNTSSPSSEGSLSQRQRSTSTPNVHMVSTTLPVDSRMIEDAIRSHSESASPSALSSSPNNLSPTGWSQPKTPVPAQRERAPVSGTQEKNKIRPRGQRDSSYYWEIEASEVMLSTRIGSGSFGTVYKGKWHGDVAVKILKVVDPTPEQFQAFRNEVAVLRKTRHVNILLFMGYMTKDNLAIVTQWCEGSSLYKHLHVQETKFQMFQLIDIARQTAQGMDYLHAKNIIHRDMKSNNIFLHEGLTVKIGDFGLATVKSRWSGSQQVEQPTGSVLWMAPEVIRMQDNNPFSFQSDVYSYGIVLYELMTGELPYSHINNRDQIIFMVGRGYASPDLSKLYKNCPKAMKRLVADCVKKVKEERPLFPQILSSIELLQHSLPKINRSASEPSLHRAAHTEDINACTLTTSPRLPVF
# UniProt A6NEQ0, sequence (A6NEQ0 whole entry, looked up): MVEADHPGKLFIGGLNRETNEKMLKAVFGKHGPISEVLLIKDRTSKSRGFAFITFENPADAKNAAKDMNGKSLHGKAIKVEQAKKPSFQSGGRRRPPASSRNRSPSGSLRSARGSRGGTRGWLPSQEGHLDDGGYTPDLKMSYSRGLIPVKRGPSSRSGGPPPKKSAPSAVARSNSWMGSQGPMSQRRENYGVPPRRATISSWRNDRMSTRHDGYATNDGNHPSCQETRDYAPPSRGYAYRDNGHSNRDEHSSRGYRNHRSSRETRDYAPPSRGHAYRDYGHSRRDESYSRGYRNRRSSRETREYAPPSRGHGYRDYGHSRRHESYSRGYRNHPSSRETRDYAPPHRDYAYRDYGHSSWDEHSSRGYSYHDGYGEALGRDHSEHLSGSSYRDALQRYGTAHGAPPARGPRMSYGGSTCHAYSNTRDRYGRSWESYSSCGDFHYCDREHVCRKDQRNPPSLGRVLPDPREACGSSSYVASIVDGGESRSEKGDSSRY
# UniProt P60903, sequence (P60903 whole entry, looked up): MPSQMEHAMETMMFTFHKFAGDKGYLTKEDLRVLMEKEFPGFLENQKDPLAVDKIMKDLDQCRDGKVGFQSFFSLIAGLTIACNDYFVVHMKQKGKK
# UniProt O43819, sequence (O43819 whole entry, looked up): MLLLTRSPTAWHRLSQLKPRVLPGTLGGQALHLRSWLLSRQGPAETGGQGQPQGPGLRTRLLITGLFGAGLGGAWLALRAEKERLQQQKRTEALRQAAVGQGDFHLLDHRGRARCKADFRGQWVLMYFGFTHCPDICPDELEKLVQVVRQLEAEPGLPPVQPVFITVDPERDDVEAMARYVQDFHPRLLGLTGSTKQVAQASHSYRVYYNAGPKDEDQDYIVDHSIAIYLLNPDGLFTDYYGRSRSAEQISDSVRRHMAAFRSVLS
Target,log2 fold change (bafetinib),log2 fold change [1],log2 fold change (dasatinib),log2 fold change [2],log2 fold change [3],log2 fold change (tipifarnib),log2 fold change (mubritinib),log2 fold change [4],log2 fold change [5],log2 fold change [6],log2 fold change [7],log2 fold change (entinostat),log2 fold change (vorinostat),log2 fold change (citarinostat),log2 fold change (silmitasertib),log2 fold change [8],log2 fold change [9],log2 fold change (nilotinib),log2 fold change [10],log2 fold change [11]
SCO2 (UniProt O43819),-0.058,-0.014,-0.042,0.107,0.039,0.014,-0.035,-0.598 (active),-0.078,0.015,0.006,-0.266,0.011,-0.001,-0.078,-0.092,0.118,–,–,–
SH2D1B (UniProt O14796),–,0.018,-1.18 (active),-0.358,-0.069,0.045,-0.187,-1.1 (active),0.04,-0.135,-0.024,0.055,0.101,0.413,-0.111,-0.018,-0.062,-0.421,-0.319,0.005
SEMG2 (UniProt Q02383),-0.089,0.016,–,0.008,–,–,-0.044,-0.013,0.046,0.651,–,0.033,-0.073,0.066,0.001,0.051,-0.067,-0.083,0.056,0.003
SERINC1 (UniProt Q9NRX5),-0.135,–,-0.034,–,0.054,-0.112,0.057,-0.061,-0.241,0.004,-0.174,-0.009,–,0.088,0.197,0.032,0.022,0.121,0.081,-0.064
RICTOR isoform 3 (UniProt Q6R327),–,0.141,-0.044,–,–,-0.052,–,0.075,0.054,–,–,0.044,0.211,0.066,–,0.289,-0.155,-0.102,0.176,-0.023
RBM26 isoform 3 (UniProt Q5T8P6),–,–,–,–,–,–,–,-0.079,-0.046,–,–,0.103,–,–,–,–,–,–,–,–
RAF1 isoform 2 (UniProt P04049),-0.062,-0.168,-0.191,0.181,-0.144,-0.185,-0.286,-0.208,-0.012,0.086,-0.017,-0.033,0.069,-0.037,-0.033,-0.13,-0.133,–,–,–
RUFY3 isoform 3 (UniProt Q7L099),–,-0.018,-0.271,0.024,0.134,-0.116,0.043,-0.032,-0.022,-0.05,-0.014,0.143,0.071,0.089,0.1,–,0.013,-0.16,0.045,0.052
RPS3 (UniProt E9PJN9),–,0.076,-0.207,–,-0.159,–,–,–,–,–,–,–,0.2,0,–,–,-0.048,–,–,–
RNF41 (UniProt Q9H4P4),-0.09,–,–,–,–,–,–,–,0.082,–,–,–,–,0.044,–,–,-0.018,–,–,–
RBMY1E (UniProt A6NEQ0),-0.041,0.219,–,0.29,-0.164,-0.016,0.192,–,–,-0.246,–,–,0.07,0.063,-0.156,–,-0.081,0.009,-0.038,0.026
RAB3IL1 (UniProt E9PK89),-0.053,0.01,–,0.258,0.056,-0.035,–,0.062,0.11,–,0.018,-0.023,0.112,0.049,–,-0.234,0.016,-0.007,-0.189,-0.101
S100A10 (UniProt P60903),-0.026,-0.035,–,0.146,–,0.131,–,0.3,0.283,–,–,0.189,-0.023,0.333,–,–,0.792 (active),0.072,-0.057,-0.016
SCAMP2 (UniProt H3BUB6),-0.226,–,0,0.062,0.095,0.188,0.023,-0.31,-0.392,0.021,-0.311,-0.175,–,-0.364,0.129,-0.267,-0.118,-0.056,0.03,-0.069
RABGAP1L isoform 5 (UniProt Q5R372),-0.031,–,-0.054,-0.002,–,0.073,0.036,-0.246,-0.094,-0.021,–,-0.051,–,–,0.106,-0.315 (active),–,0.112,-0.003,-0.047
